Drawing on PMC12136788, this text covers binding signal for 22 molecules.

T1: UNK ZnF1-3 (human, UniProt Q9C0B0 31-174)
T1 sequence: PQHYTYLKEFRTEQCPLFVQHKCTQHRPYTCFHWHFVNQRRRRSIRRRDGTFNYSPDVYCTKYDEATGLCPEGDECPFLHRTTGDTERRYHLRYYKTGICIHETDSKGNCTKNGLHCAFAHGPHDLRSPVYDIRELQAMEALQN

B1: chr1:39494447:39494448:+_ENSG00000168653_ENST00000372967|hu_mus|hu_hu_hu_mus_False|98_98 (ssRNA)
RNA: GGGAGUUCUACAGUCCGACGAUCGCACCGAGCGGCGAUCUUGUAGGGCUGUUCUGCGCUUAGGAACAUAAAGUGCCGGUCCAGGCUGAUGCCCAGCUUUUUCUGUAUGUCAAGGAAAGGCAUGGCUCUGCAGUGCCCUUGUCACAACAGAGGAUUGAGCAUCA
B2: chr16:75674161:75674162:-_ENSG00000065427_ENST00000302445|hu_hu|motif|central (ssRNA)
RNA: GGGAGUUCUACAGUCCGACGAUCCCUACCUGCCACCUUUAAGGUGAUGUCAGUCAGGUGAUCCCCAGGCUGCAGGUGACGGUAUUUUUGGAUGAAGUCAGUGAGUGAGAUGUCUACAUGGAACUUGUGUGGGUAUGGGUCUUCCAACAGAGGAUUGAGCAUCA
B3: 76004153_76004273_12107_CDS_ENSMUSG00000022565_ENSMUST00000071869|mouse|control|control (ssRNA)
RNA: GGGAGUUCUACAGUCCGACGAUCCUUCAUGGCCUGGAAGAGGGAGAUGAGUUUCCCAGAGUAGGGGUCCUUGUAGCCAGUGACGGCACGCUCAGCUGACAGCAGCUUGUCCUUGAACUCGGGGCCCACAAUACCCAUACGAACCAACAGAGGAUUGAGCAUCA
B4: chr11:93905761:93905762:+_ENSMUSG00000020859_ENSMUST00000103168|mus_mus|motif|central (ssRNA)
RNA: GGGAGUUCUACAGUCCGACGAUCCGCUGGCACCCCGGUAGAAAUAGAAAAGUGCACAAGCAGCAAAACAGAGAGAGAUACGGAGAUCGCAGAAUUAAUGACCACCGCCCCGCCAACAAAGCCAAACACAAACAGCAGCAUGCACAACAGAGGAUUGAGCAUCA
B5: chr13:113691719:113691720:-_ENSMUSG00000016018_ENSMUST00000022281|mus_hu|FALSE|FALSE (ssRNA)
RNA: GGGAGUUCUACAGUCCGACGAUCGUAUUCACCAGAAGAAAUCCAUCGGAAAUCCUUCCCAUCAAAUUUGCGGGCAUUUGUAAAUAAAACAGUUCUAGCUGGCAUGUUAAUUCCCAUAGCAAAGGUCUCCGUGGCAAAUAAGGCCAACAGAGGAUUGAGCAUCA
B6: chr7:135612788:135612789:-_ENSG00000105887_ENST00000393085|hu_mus|FALSE|FALSE (ssRNA)
RNA: GGGAGUUCUACAGUCCGACGAUCGCCAAGAGGUGAAAACAAAGGUCUCAAAACACCCUGUUGCAUUAUAUUGACUCAUAGACUGAUCAUGUGCCUUCCACUUCCUAGCAGAAUGUCCAACUCUAUAGCUGCUUGGCCUUUUGGCAACAGAGGAUUGAGCAUCA
B7: chr11:4127340:4127341:+_ENSG00000167325_ENST00000300738|hu_mus|hu_hu_hu_mus_False|28_38 (ssRNA)
RNA: GGGAGUUCUACAGUCCGACGAUCGGCAUAGUCAGGGUGCUUCGUGGUCAAGGUCGCGGCUGUCUCAGCAGCCAGGGUGUCCAGUUCCACUGUGGUGACCCCACUGUACAAGCCUUGGAUUACUUUCAUGGUGAUCUGAGCAGGCAACAGAGGAUUGAGCAUCA
B8: chr4:24541891:24541892:-_ENSG00000109606_ENST00000336812|perfect_dup|FALSE|FALSE (ssRNA)
RNA: GGGAGUUCUACAGUCCGACGAUCGGAUCCCAAUUCAGUCAGAUCUCCAUCAUCAUUUAAAGCAGCCAAAUAAUUCAAAAGUUCUAGGGCUCUCAUCAGAGUUUCAGGAGCUGGUGGGUCCAUAAAAUCAAAGUGUACCAAGUCCAACAGAGGAUUGAGCAUCA
B9: chr15:96529919:96529920:-_ENSMUSG00000022462_ENSMUST00000023099|mus_hu|FALSE|FALSE (ssRNA)
RNA: GGGAGUUCUACAGUCCGACGAUCUCUCUAUUCUCACGCAGACGUCUUCAGUGGGUUUCUCUCAGUCAAAUACAAAUCAUAAAAAACAAACAAAAAAUUUCCCCAAAUCCAACAACAGGCAGGAAAAAUAAUUUUAAUAAAAAACAACAGAGGAUUGAGCAUCA
B10: chr2:202488911:202488912:-_ENSG00000155755_ENST00000286196|hu_mus|hu_hu_hu_mus_False|58_68 (ssRNA)
RNA: GGGAGUUCUACAGUCCGACGAUCAUUGAAACAUUUUUCAUAAUCUCCAGUAGCAUUUCAGCAUUAUUAAUCAAAAAAUCUAUUACAAAUACAUGUAUCUUAUAAAAAUACACUUAAAAACACGAGUGGGGAGCGCAGGCGCCACAACAGAGGAUUGAGCAUCA
B11: chr2:202488911:202488912:-_ENSG00000155755_ENST00000286196|hu_mus|hu_hu_hu_mus_False|18_68 (ssRNA)
RNA: GGGAGUUCUACAGUCCGACGAUCAUUGAAACAUUUUUCAUAAUCUCCAGUAGCAUUUCAGCAUUAUUAAUCAAAAACUCAAUUGUAAAUACAUGUAUCUUAUAAAAAUACACUUAAAUUUAAAAACGGGGAGCGCAGGCGCCACAACAGAGGAUUGAGCAUCA
B12: chr17:62500844:62500845:-_ENSG00000108654_ENST00000583239|hu_hu|FALSE|FALSE (ssRNA)
RNA: GGGAGUUCUACAGUCCGACGAUCCUUGAUAAAAAUUCUUCUCAAAUUUAGGCAGCUCAUCAAGAUUCCACUUCUUUUUAACUAAUUUCUCCCCAGGGUUUCCAAACUUCUUUCCAGAUAAGGGCCCUGCCCUACUUCCUCCAACAACAGAGGAUUGAGCAUCA
B13: chr2:202488911:202488912:-_ENSG00000155755_ENST00000286196|hu_mus|hu_hu_hu_mus_False|18_78 (ssRNA)
RNA: GGGAGUUCUACAGUCCGACGAUCAUUGAAACAUUUUUCAUAAUCUCCAGUAGCAUUCAGUAUUAUAGUAACAAAAGCUCAAUUGUAAAUACAUGUAUCUUAUAAAAAUACACUUAAAUUUAAAAACGGGGAGCGCAGGCGCCACAACAGAGGAUUGAGCAUCA
B14: chr2:216981417:216981418:+_ENSG00000079246_ENST00000392132|hu_hu|hu_hu_hu_mus_True|48_48 (ssRNA)
RNA: GGGAGUUCUACAGUCCGACGAUCCUGAUACUGGUCCUUGCCAGCAAGGGCAUUAUCAGUGCCAUCUGUGCCAUAGAGGACUAACGCAAUCUCAUCCUUGCUCUCCGAAAAUACCUGUCGUUGGACAAACAUAGUCAUCACUUUCAACAGAGGAUUGAGCAUCA
B15: 132431906_132432936_2116_CDS_ENSG00000170606_ENST00000304858|human|control|control (ssRNA)
RNA: GGGAGUUCUACAGUCCGACGAUCUCUCAUUUCAUACACAUAUUCCUCCACUGCGUUCUUAGCAUCAUUCCGCUCCUUCUCCAGUUUAUCCUGCAUGAUCAUCUUACCCUCAUUUUCAAUGUACAAGUUGAGCAUCUCUCUGUCCAACAGAGGAUUGAGCAUCA
B16: 96523144_96524318_649_CDS_ENSMUSG00000031751_ENSMUST00000053766|mouse|control|control (ssRNA)
RNA: GGGAGUUCUACAGUCCGACGAUCGGAAAGGUAUUCAAAUCUGUCUUUGCAGAGCUGAACCAUCAGAUGCAGGAAGACAAGUCCAGCAAACCAGAGGCACCACAUCACCACUUCCUCCACAGUCUGGACAUUCAGCACUCCAAACAACAGAGGAUUGAGCAUCA
B17: chr18:33606911:33606912:-_ENSG00000141425_ENST00000399022|hu_mus|FALSE|FALSE (ssRNA)
RNA: GGGAGUUCUACAGUCCGACGAUCUUCCAAUUUAUGUUCUUUCUCUGCAAGGGCUUCCUUUUGACAACGAAGAAAAUCUGCUAACAUUCGGGUGAGUUGCUUUCUAUCAUCUAUUUCUGCCGCCAGUCUGCCAUUAUAAUCUGCCAACAGAGGAUUGAGCAUCA
B18: chr12:48362563:48362564:+_ENSG00000134291_ENST00000256686|hu_hu|hu_hu_hu_mus_False|58_88 (ssRNA)
RNA: GGGAGUUCUACAGUCCGACGAUCUCCGUCAAGCCCUUCGAUAGACCCAUAGACUCUAAACUGUAAUCACUUUGUAUUUCUAAAAAAAAGAAACGCCAAAAACUUUCCAAAAAGCGGGGGUGGGGUGAGGCGGGAGGGGGAGGUCAACAGAGGAUUGAGCAUCA
B19: 419052_420092_3597_CDS_ENSG00000073614_ENST00000399788|human|control|control (ssRNA)
RNA: GGGAGUUCUACAGUCCGACGAUCUUCUAUUAGUUCUUUUACUUUUUUCCUCCUAUUUUUGCCACUCCCAUAUACACCAAUGUCGGUCCGGGGGCUCAGCACCUGUAACAAUGUAUGGCUAGAAUUCUUCUUAAGAAACGUCCGCAACAGAGGAUUGAGCAUCA
B20: chr7:888068:888069:+_ENSG00000164828_ENST00000456758|hu_hu|motif|central (ssRNA)
RNA: GGGAGUUCUACAGUCCGACGAUCUUGAACUAAAAAUGAUGAAAAAGAUGAUGCAGUGUAUCUGGCCAGCCACAAAAUCCGGUUCACGUAGAAAGACGCACCGCAUUUUUGAUUCCUGUCCCUAGAAUAAACUCUCGACACGGGCAACAGAGGAUUGAGCAUCA
B21: chr19:40639365:40639366:-_ENSMUSG00000025007_ENSMUST00000025979|mus_mus|motif|central (ssRNA)
RNA: GGGAGUUCUACAGUCCGACGAUCGGCUGCCACCUGGGGUAGACAGUCAGGGCGAGACUCAAAGAUCACCAGUAAAACACCGGUUGGGACAGUCACUUGUUCUAACUCCAGGUUUUUGGCAAUCCGAGUCCGGCGCAGGACGCGCAACAGAGGAUUGAGCAUCA
B22: chr2:168997265:168997266:-_ENSG00000198648_ENST00000355999|hu_mus|motif|central (ssRNA)
RNA: GGGAGUUCUACAGUCCGACGAUCUUUAUUCCGUGUAACAUCACCCCCUGUGGCUAAGAAUGCGCUUACUCCAAAAUCUGCGGUUUGUACUGAGCCAUCCUCACCCAGAAGAAUAUUUCCAGCUUUCAAAUCCCUAUGGAUCUGCAACAGAGGAUUGAGCAUCA

Over roughly 24,000 sequences, “enrichment r” has its median near 0.99; the highest 2% begin near 3.7. This excerpt belongs to a sample that is enriched for the highest values.

For this experiment, the target named is T1, UNK ZnF1-3. The experiment can be described thus: nsRBNS (natural sequence RNA bind-n-seq); RBNS binding buffer (assumed for nsRBNS): 25 mM Tris pH 7.5, 150 mM KCl, 3 mM MgCl2, 0.01% Triton X-100, 500 ug/ml BSA, 20 U/ml SUPERase-In, 4 C; UNK is unkempt and MSI1 is Musashi-1; names of the RNAs are library labels; protein concentration not given here; high values mean tight binding.
As for B1, the binding signal was determined as 0.548 enrichment R.

The molecule B2 displayed a binding signal of 0.761 enrichment R.

Molecule B3 showed a binding signal of 1.29 enrichment R.

For B4, the binding signal worked out at 2.32 enrichment R.

Molecule B5 displayed a binding signal of 1.77 enrichment R.

The molecule B6 gave a binding signal of 1.02 enrichment R.

B7 yielded a binding signal of 1.08 enrichment R.

Molecule B8 returned a binding signal of 1.58 enrichment R.

For the molecule B9, the binding signal worked out at 3.81 enrichment R.

Molecule B10 returned a binding signal of 14 enrichment R.

Molecule B11 had a binding signal of 7.64 enrichment R.

For B12, the binding signal stood at 1.55 enrichment R.

In turn, B13 showed a binding signal of 5.43 enrichment R.

B14 came in with a binding signal of 0.666 enrichment R.

As to B15, the binding signal turned out to be 0.774 enrichment R.

Take B16: the binding signal was 2.02 enrichment R.

Molecule B17 showed a binding signal of 0.802 enrichment R.

With B18, the binding signal was determined as 1.85 enrichment R.

With B19, the binding signal stood at 0.677 enrichment R.

Consider B20, for which the binding signal is 1.34 enrichment R.

Consider B21, for which the binding signal amounted to 1.58 enrichment R.

Turning to B22, the binding signal is 0.927 enrichment R.
